Experimental data: PubChem BioAssay AID1053143 (Broad Institute, 2014)
The campaign covered roughly 3,400 compounds. About 120 (3.5%) were called active. A selection follows. Entries with a potency or affinity are not part of this list. Values without a mark were called inactive. No rule for the calls is given here.

experiment: HepG2 cell cytotoxicity, dose response, cytotoxicity control, ATP luminescence, cherry-pick, activator set 2 (AID 1053143); details: HepG2 viability, CellTiter-Glo ATP luminescence, 72 h; series mostly up to 26 µM; activity change, negative = cytotoxicity: at the top concentration

Compound | activity change, negative = cytotoxicity
CCCC(=O)Nc1ccc(C#Cc2ccccc2)cc1 | -0.469%
O=C(NC(=O)c1ccccc1)Nc1ccccc1 | 1.49%
Cc1ccc(NC(=O)c2ccc(OC(=O)c3cc4ccccc4o3)cc2)cc1 | 4.2%
CCOC(=O)C1=C(C)NC(=O)C(C(N)=O)C1c1ccccc1 (stereo not drawn) | -3.34%
O=C(NC1CC1)C1Nc2ccc(OC(F)(F)F)cc2C2C=CCC12 (stereo not drawn) | 29.6%
O=C(Nc1ccc2c(c1)nc1n2CCOC1)c1ccccc1 | -16.9%
O=C(Nc1nc2ccccc2[nH]1)c1cccc(Cl)c1 | -18.3%
COc1cccc(NC(=O)c2cccc(Cl)c2)c1 | -17.7% [at 12 µM]
COc1ccc2cc3cc(C(=O)N4CCCCC4C)oc3nc2c1 (stereo not drawn) | -0.02%
Cc1nn(Cc2ccccc2)c(Cl)c1C(=O)NCCc1ccccc1 | -3.92%
CCCn1cnc2cc(NC(=O)c3cccs3)ccc21 | -9.34%
O=c1c2ccccc2oc2cc(C#Cc3ccccn3)ccc12 | -1.68%
COc1cccc2oc3cc(C#Cc4ccccn4)ccc3c(=O)c12 | -8.47%
O=[N+]([O-])c1cc(Cl)ccc1-c1nc(-c2ccccc2)no1 | -7.06%
Fc1ccc(-c2cn3cc(C(F)(F)F)cc(Cl)c3n2)cc1 | 1.44%
O=C(CCCCn1c(=O)[nH]c2ccsc2c1=O)NCCc1ccccc1 | -18.2%
C[C@@H]1ON(C)[C@H]2C[C@H]3c4cc(-c5cc6ccccc6o5)ccc4CCN3C[C@@H]12 | -0.799%
Cc1occc1C(=O)N/N=C/c1ccc(OCc2ccccc2)cc1 | -26.3% [at 12 µM]
COc1cccc(/C=N/NC(=O)c2ccoc2C)c1 | -16.8%
O=C(N/N=C/c1ccc2c(c1)OCO2)c1ccc(Br)o1 | -2.64%
O=C(NN=Cc1ccc2c(c1)OCO2)c1ccccc1 | -0.221%
O=C(CSc1nnc(-c2ccncc2)o1)Nc1cc(F)ccc1F | -5.14% [at 12 µM]
CN(C)c1ccc(-c2ccccc2)nn1 | -12%
CCC(=O)NC1=C(Nc2ccc(N)cc2)C(=O)c2ccccc2C1=O | -24%
CCc1ccc(NCc2nc3ccccc3c(=O)[nH]2)cc1 | -3.06%
COCC(=O)OCc1cc2cccc(C)c2[nH]c1=O | -13.6%

Compound | activity change, negative = cytotoxicity
Cc1ccc(N2CC(C(=O)Nc3ccc4c(c3)OCCO4)CC2=O)cc1 (stereo not drawn) | -12.7%
O=C(CN1CCOCC1)Nc1ccc(C2CCCCC2)cc1 | 3.28%
Cc1cc(C(=O)NC2CCCCCCC2)ccc1[N+](=O)[O-] | -3.55%
COc1ccc(/C=C/C(=O)c2ccccc2)c(OC)c1 | 4.41%
COc1ccc2nc(-c3ccccc3)[nH]c2c1 | -28.6%
Cc1cc(NC(=O)c2ccc3nccnc3c2)ccc1Br | -12.6%
O=C(NC1=NCCS1)c1ccc(OCC2CCCO2)cc1 (stereo not drawn) | -9.45%
Cc1ccc(NC(=O)c2ccc(OCC3CCCO3)cc2)cc1Cl (stereo not drawn) | -31.3%
Cc1ccnc(NC(=O)c2ccc(S(=O)(=O)N3CCC(C)CC3)cc2)c1 | -2.07%
COc1cc(Cl)ccc1OCc1cc(C(=O)NC(C)Cc2cnccn2)no1 (stereo not drawn) | -13.1%
Cc1ccc(NC(=O)Nc2cccc(C)n2)c(C)c1 | -16.3%
Oc1cccc(Nc2nc(O)c(/C=C3\C=Nc4ccccc43)s2)c1 | -8.74%
COc1ccc(-c2csc(N(CC3CCCO3)C(=O)c3ccc(C)cc3)n2)cc1 (stereo not drawn) | -14.5%
CC(C)CN1CCC(=O)N(CCSc2ccccc2)CC1 | -0.298%
Clc1ccc(/C=N/Nc2ccccn2)cc1 | 3.24% [at 12 µM]
O=[N+]([O-])c1ccc(NN=Cc2ccc(O)cc2)nc1 | 2.51%
COC(=O)c1sc(-c2ccc(C(C)(C)C)cc2)cc1NC(=O)c1ccccc1C(=O)O | -0.287%
COc1ccc(N2CCN(c3ccc(NC(=O)/C=C\C(=O)O)cc3)CC2)cc1 | -5.11%
CC1CCC(C(C)C)C(=O)/C1=C/c1ccc(N)cc1 (stereo not drawn) | -13.4%
Cn1c(=NN=Cc2ccccc2OCCO)sc2ccccc21 | -17.3%
COc1ccc(-c2cn(Cc3ccc(C(N)=O)cc3)c(-c3ccncc3)n2)cc1 | -26.3%
COc1ncccc1-c1nnn(-c2ccccc2)n1 | -15.1%
COc1ncccc1-c1nnn(-c2ccc(C)cc2)n1 | -28.8%
CCCCn1c(SCC2CCCCO2)nc2cc(S(N)(=O)=O)ccc21 (stereo not drawn) | -22.6%
O=C(Cn1nnc2ccccc21)c1ccc(Cl)cc1 | -7.73%
c1ccc(-n2ncc3c(NCCN4CCOCC4)ncnc32)cc1 | -15.4%

Compound | activity change, negative = cytotoxicity
COc1ccccc1C(=O)Nc1nnc(SCC(=O)NCC2CCCO2)s1 (stereo not drawn) | -5.08%
Cn1c(=O)c(C(=O)NCC2CCCO2)c(O)c2ccccc21 (stereo not drawn) | -4.84%
CC1(c2ccccn2)Nc2ccccc2-c2nc3ccccc3n21 (stereo not drawn) | -6.75%
NC(=O)c1ccccc1NC(=O)/C=C/c1ccccc1 | 14%
O=C(Nc1nccs1)c1ccc(-c2ccc(F)cc2)o1 | -7.12%
COC(=O)c1c(NC(=O)c2ccc(C)o2)sc2c1CCCCC2 | 19.4%
Cc1ccc(C(=O)Nc2nc3c(s2)CCCC3)o1 | -19.8%
Cc1cccc(Cc2cnc(NC(=O)c3ccc(C)o3)s2)c1 | -22.4%
CCCCN(C(=O)Cc1cccs1)c1nnc(-c2cccnc2)s1 | 1.27%
O=C(NCCc1ccc(Cl)cc1)c1ccc2c(c1)OCO2 | -4.91%
Cc1cccc(OCC(=O)Nc2nccs2)c1C | -2.78%
CC(C)(C)NC(=O)Nc1ccc(Br)cc1 | -21.4%
O=C1c2ccncc2C(=O)N1CNc1ccc(Cl)cc1 | -11.6%
O=C(Cc1nc2ccccc2[nH]c1=O)c1ccc(Cl)cc1 | 15.3%
O=C(O)c1ccc(/C=C(\c2nc3ccccc3[nH]2)c2nc3ccccc3s2)cc1 | 12.7%
CCc1cc(C(=O)COc2ccc(F)cc2)c(O)cc1O | -6.69%
CN(C)c1ccnc2sc(C(=O)c3ccccc3)c(N)c12 | -10.8%
CC1(C)Cc2c(c(N3CCOCC3)nc3sc(C(=O)Nc4ccccc4)c(N)c23)CO1 | -10.1%
CCCCN1CCc2c([nH]c3ccc(C)cc23)C1=O | -7.17%
O=C1CCC(c2ccccc2)c2ccccc21 (stereo not drawn) | -5.58%
O=C(Nc1ccc2ccccc2c1)c1ccc(Cl)cc1Cl | -13%
Cn1ccc(NC(=O)c2ccc(Cl)cc2Cl)n1 | 9.45%
O=C(NCCO)c1ccc2c3n(nc2c1)-c1ccc(Cl)cc1CO3 | -13.4%
CN(C)CCN1C(=O)C(=O)/C(=C(/O)c2ccc3c(c2)OCCO3)C1c1ccccn1 (stereo not drawn) | -7.51%
COc1cccc(/C=C/C(=O)NNC(=O)c2ccccc2)c1OC | -12.3%
CSc1nc(Cl)cc(Nc2ccc(O)cc2)n1 | -0.166%
